# A selection: hits, their analogues and other compounds. The true share with any hit is near 17%.
# ATXN viability – viability counter-screen for ATXN expression inhibitors | Potency, µM (top dose mostly 56.7 µM), usual class: cytotoxic | S2 cells (HEK-293 line with an ATXN2-luciferase reporter) viability, CellTiter-Fluor protease fluorescence, 24 h | 400,000 tested, 0.49% active | AID 651635; also: nearly all actives have a fitted effect of over 40% in size
# DT40 TDP1 CPT – growth inhibition of DT40 Tdp1-/-;hTDP1 cells with camptothecin (screen for TDP1 inhibitors). chicken DT40 Tdp1-/-;hTDP1 cells + 20 nM CPT, ATP luminescence, 48 h. Potency, µM (series often up to 46.2 µM), usual class: inhibitors. 420,000 tested, 12% active; also: nearly all actives have a fitted effect of over 55% in size
#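 Chicken DT40 Tdp1-/- cells stably complemented with human TDP1 were seeded at 400 cells/well in medium containing 20 nM camptothecin, exposed to pin-transferred compounds, and grown at 37 °C for at least 48 hr. Viability was read as ATP luminescence.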
# TDP1 cell noCPT – qHTS for Inhibitors of human tyrosyl-DNA phosphodiesterase 1 (TDP1): qHTS in cells in absence of CPT; DT40 Tdp1-/- hTDP1 cells, no CPT, ATP luminescence, 48 h; Potency, µM (top dose mostly 46.2 µM), hits mostly inhibitors; 420,000 tested, 15% active; AID 686978, 2013; also: nearly all actives have a fitted effect of over 55% in size
#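 A cellular qHTS used chicken DT40 cells lacking endogenous Tdp1 but carrying stably transfected human TDP1. Compounds were applied without camptothecin, and cell growth kinetics were judged by ATP-dependent luminescence after ≥48 hr.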
# HepG2 viability – counter-screen for TGF-b inhibitors: cytotoxicity in HepG2 cells. HepG2 CAGA-GFP viability, ATP luminescence, 18 h. Potency, µM (highest dose often 46.1 µM), usual class: cytotoxic. 410,000 tested, 0.76% active
#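 CellTiter-Glo luminescence gave cytotoxicity after 18 hours at 37 degrees C. The cells were HepG2 CAGA-GFP in 1% FBS DMEM, stimulated with 500 pg/mL TGF-beta after compound addition. %Activity was normalised to no-cell wells (complete cell-killing) and DMSO (no toxicity), and curves were fitted and classified.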
# TGFb SMAD3 inh – TGF-b pathway inhibition | HepG2 CAGA-GFP TGF-b/SMAD3 reporter, GFP fluorescence, 18 h; TGF-beta stimulated, 500 pg/mL final | Potency, µM (highest dose often 46.1 µM), hits mostly inhibitors | 410,000 tested, 1.2% active; also: nearly all actives have a fitted effect of over 65% in size
#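 First, reporter cells (HEPG2 CAGA-GFP) rested 2 h at 37 degrees C. Next, compounds were pinned in and TGF-beta added to 500 pg/mL final. After 18 h, GFP was imaged per cell and summed per well.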
# ATXN2 expr inh – reduces ATXN2 reporter expression in HEK-293 cells | 360,000 tested, 0.72% active | Potency, µM (doses to about 57 µM), usual class: inhibitors | HEK-293 ATXN2-luciferase reporter, luminescence, 24 h; also: nearly all actives have a fitted effect of over 55% in size
#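 ATXN2-luciferase reporter cells (luciferase flanked by upstream and downstream ATXN2 gene portions) were treated 24 h at 37 °C with compounds at up to 57 uM. SteadyGlo luminescence gave expression; GF-AFC fluorescence gave viability.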
# Hits are given with their value; i = inactive; ? = inconclusive; nt = not tested or not shown; [ ] = remark or other dose. Calls follow the shape of the dose curve; as a rule, active = well fitted curve in the direction sought with a large enough effect; inconclusive = small, poorly fitted or top-dose-only effect, or another doubt; inactive = no such curve, though single readings can be large; an effect the other way counts as inactive or inconclusive.
SMILES,ATXN viability,DT40 TDP1 CPT,TDP1 cell noCPT,HepG2 viability,TGFb SMAD3 inh,ATXN2 expr inh
CCN(CCCn1c(=S)[nH]c2ccc(N3CCOCC3)cc2c1=O)c1ccccc1,nt,11.6µM,20.6µM,i,?,?
CC(C(=O)Nc1ccc(C(=O)O)cc1)N1C(=O)c2ccccc2C1=O (stereo not given),i,i,i,i,i,i
CC1CCN(S(=O)(=O)c2ccc3nc(Nc4cccc(C(F)(F)F)c4)ccc3c2)CC1,nt,18.4µM,?,i,?,nt
C[C@@H]1O[C@@H](OC[C@H]2O[C@@H](Oc3c(-c4ccc(O)c(O)c4)oc4cc(O)cc(O)c4c3=O)[C@H](O)[C@@H](O)[C@@H]2O)[C@H](O)[C@H](O)[C@H]1O,?,i,?,i,i,i
COC(=O)[C@]12CCCCC=C1N(CCc1ccc(OC)c(OC)c1)C(=O)[C@H](CC(=O)N1CCN(C(=O)C3CC3)CC1)C2,nt,i,i,nt,nt,nt
CC(=O)O[C@@]12CO[C@@H]1C[C@H](O)[C@@]1(C)C(=O)[C@H](O)C3=C(C)[C@@H](OC(=O)[C@H](O)[C@@H](NC(=O)OC(C)(C)C)c4ccccc4)C[C@@](O)([C@@H](OC(=O)c4ccccc4)[C@H]21)C3(C)C,?,0.0011µM,0.0012µM,nt,nt,?
CCOC(=O)Cn1c(-c2cccnc2)nc(-c2ccccc2)c1-c1ccccc1,i,?,23µM,i,i,i
CCOC(=O)C1CCCN(C2=NC(=O)/C(=C/c3ccc(OC)c(OC)c3)S2)C1 (stereo not given),i,?,9.2µM,i,i,nt
COc1ccc(N2CCN(C(=O)c3cc(=O)c4cc(C)ccc4o3)CC2)cc1,i,i,?,i,i,i
COC(=O)c1cn(Cc2ccccn2)c(=O)c2ccccc12,i,i,i,i,i,i
CCNc1ncc2nc(-c3ccc(OC)cc3)c(=O)n(-c3ccc(OC)cc3)c2n1,nt,?,0.0326µM,nt,nt,nt
COC(=O)c1cc(NC(=O)c2ccc3c(c2)NC(=O)c2ccccc2S3)cc(C(=O)OC)c1,nt,4.6µM,6.5µM,i,i,nt
COC(=O)c1ccccc1NC(=O)N1CCN(S(C)(=O)=O)CC1,i,i,i,i,i,i[11.3 µM]
COc1cccc(C(=O)C2CCCN(C(=O)c3ccc(C#CC(C)(C)O)cc3)C2)c1 (stereo not given),i,18µM,15µM,i,?,nt
NC(=NCCc1c[nH]c2ccccc12)NS(=O)(=O)c1ccc2ccccc2c1,i,4.6µM,5.2µM,i,?,i
CCOC(=O)N1CCC(NC(=O)c2cc(C(=O)NCc3ccc(F)cc3)ccc2CO)CC1,i,?,12µM,i,i,i
Nc1nc(-c2c(Cl)cccc2Cl)no1,i,i,i,i,i,nt
O=C(CSc1oc(-c2ccccc2)nc1S(=O)(=O)c1ccc(Cl)cc1)NC1CCCCC1,i,i,i,i,i,i
COc1cc(OC)cc(C(=O)Nc2ccc3c(c2)N(C2CCCC2)C(=O)c2ccccc2S3)c1,i,i,?,i,i,i
Cc1cc(F)ccc1-c1cc(C(=O)NCc2cc(C(F)(F)F)cc(C(F)(F)F)c2)[nH]n1,i,i,i,i,i,i
O=C(CN1C(=O)NC2(CCCC2)C1=O)OCc1c(F)cccc1Cl,i,i,i,i,i,i
O=C(c1ccc2c(c1)OCO2)N1CCN(S(=O)(=O)c2ccc(Cl)cc2)CC1,i,i,i,i,i,i
COc1ccccc1-c1nc2cc(NC(=O)c3ccccc3Cl)ccc2o1,i,?,?,i,i,i
COCC(=O)Oc1c(Sc2ccc(C)cc2)c(C)nn1C(C)(C)C,i,i,i,i,i,i
COc1cc(NC(=O)c2ccc(Cl)cc2)c(OC)cc1NC(=O)CN1CCOCC1,i,?,?,i,i,i
SMILES,ATXN viability,DT40 TDP1 CPT,TDP1 cell noCPT,HepG2 viability,TGFb SMAD3 inh,ATXN2 expr inh
Cc1ccc(-c2cc(C(=O)N3CCN(S(=O)(=O)c4ccc(Br)s4)CC3)[nH]n2)c(C)c1,nt,11.6µM,18.4µM,i,i,nt
CC1(c2ccc3ccccc3c2)CCC(=O)O1 (stereo not given),i,i,i,i,i,i
COc1ccc2cc(CN(C(=O)Nc3ccccc3)C3CCCC3)c(=O)[nH]c2c1,i,?,i,i,i,i
CCOc1ccccc1C(=O)Oc1c(Sc2ccccc2)c(C)nn1C(C)(C)C,i,i,i,i,i,i
Cc1cc(OCC(=O)Nc2ccc(Br)cc2)cc2c1C(=O)CC(C)(C)O2,i,29.1µM,23.1µM,i,?,12.6µM
COc1ccccc1-c1cc(C(F)(F)F)nc(S(C)(=O)=O)n1,32µM,3.7µM,5.8µM,i,?,?
COCC(=O)N(C)[C@H]1C[C@H]2c3cc(N4CCN(C)CC4)ccc3CCN2C(=O)[C@H]1[C@H](C)O,i,i,i,i,i,i
COC/C=C/C1=CC(=O)C[C@H](c2ccc3c(c2)OCO3)C1,i,?,18µM,i,i,i
CCOC(=O)C1=C(C)N=c2s/c(=C\c3ccc(OCC(=O)O)cc3)c(=O)n2C1c1ccccc1OC (stereo not given),i,i,i,i,i,i
O=c1cc(CN(Cc2ccccc2)Cc2ccccc2)c2c(ccc3ccccc32)o1,i,29µM,?,i,?,i
CCc1cc2c(=O)c(-c3cnn(-c4ccccc4)c3)c(C(F)(F)F)oc2c(CN(C)C)c1O,?,i,i,i,i,i
CC1CCN(C(=O)c2cc3nc(-c4ccccc4)cc(-c4ccccc4)n3n2)CC1,i,16µM,29µM,i,i,?
COc1ccccc1-c1sc2ccccc2c1-c1ccc(O)cc1,i,?,?,i,11µM,i
Cc1nc(N)nc(N)c1CCCc1ccc(Cl)c(Cl)c1,?,10µM,2.6µM,i,?,?
COc1ccccc1C(=O)Nc1ccnn1C1CCN(CC2CC=CCC2)CC1 (stereo not given),i,i,i,i,i,i
COc1ccc2cc(C(=O)C3CCCN(C(=O)c4ccnn4C)C3)ccc2c1 (stereo not given),i,26µM,15µM,i,?,nt
COc1cccc(Oc2ccc(C(F)(F)F)cc2NC(=O)CCc2nc3ccccc3c(=O)[nH]2)c1,?,16µM,18µM,i,?,i
COc1ccccc1CCNC(=O)COc1cccc2c1OC(C)(C)C2,i,i,23.1µM,i,i,i
Cc1ccc(C)n1-c1ccc(C(=O)NCc2ccncc2)cc1,?,?,?,i,i,nt
C/C(Cl)=C/Cc1c(C)[nH]c2ccc(C)cc2c1=O,i,i,i,i,i,i
O=C(c1cc(COc2ccc(F)cc2Cl)on1)N1CCN(C2CCCC2)CC1,i,18µM,?,i,?,i
COc1ccc(NC(=O)N2CCN(c3nc(-c4cccc(OC)c4)cs3)CC2)cc1,?,23µM,18µM,i,i,22µM
CN(Cc1ccccc1)C(=O)c1ccc(NC(=O)Cc2ccc(NC(=O)C3CCN(S(=O)(=O)c4cccc([N+](=O)[O-])c4)CC3)cc2)cc1,i,13µM,?,i,i,i
